Data reported in PubChem BioAssay AID485270 (The Scripps Research Institute Molecular Screening Center, 2010).
About 5,800 (1.8%) of roughly 330,000 compounds were called active. The sample holds actives, similar compounds and a random draw of the others, so the mix is not that of the screen. Cut-off read from the data, not from the text of the source: active = inhibition mostly above about 38% (no sharp cut-off); inactive = mostly below about 40%.

target: Orexin/Hypocretin receptor type 1 (Homo sapiens) (UniProt O43613); assay: antagonists of human orexin 1 receptor (OX1R) (AID 485270); conditions: OX1R-expressing cells, FRET antagonist read-out; at 6.6 µM; stronger effect = higher value;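 note: 0% = agonist challenge alone and 100% = reference antagonist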
Sequence (O43613 whole entry, looked up): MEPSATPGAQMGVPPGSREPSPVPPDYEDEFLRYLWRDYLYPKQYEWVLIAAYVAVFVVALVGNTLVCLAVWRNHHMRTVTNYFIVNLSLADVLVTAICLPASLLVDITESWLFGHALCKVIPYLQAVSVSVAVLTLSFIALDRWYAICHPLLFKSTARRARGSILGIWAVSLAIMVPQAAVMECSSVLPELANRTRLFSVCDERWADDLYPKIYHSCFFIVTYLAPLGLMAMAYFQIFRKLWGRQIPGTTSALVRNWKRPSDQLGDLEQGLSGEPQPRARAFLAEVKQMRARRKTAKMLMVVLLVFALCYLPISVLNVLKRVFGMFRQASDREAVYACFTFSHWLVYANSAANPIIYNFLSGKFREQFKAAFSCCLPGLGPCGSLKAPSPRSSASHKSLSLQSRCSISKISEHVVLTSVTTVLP

inhibition, active:
O=C(COC(=O)c1ccccn1)NNC(=O)c1ccc([N+](=O)[O-])cc1 57.2%
COc1cc(OC)c(NC(=O)c2ccc(Br)o2)cc1Cl 81.8%
O=C(Nc1ccccc1Cl)/C(Cl)=C(\Cl)S(=O)c1ccccc1 (stereo unspecified) 87.9%
N#C/C(=C1\CCCN1)c1nc(-c2ccccc2)cs1 84.1%
Cn1c(N)c(C(=O)COC(=O)c2ccc3ccccc3c2)c(=O)n(C)c1=O 44.9%
N#CC(=C1SC=CS1)c1nc(-c2ccccc2)cs1 105%
COCCNC(=O)Nc1ccc2nc(-c3ccco3)c(-c3ccco3)nc2c1 113%
COc1cc(C(=S)N2CCOCC2)cc(OC)c1OC(=O)c1ccc([N+](=O)[O-])cc1[N+](=O)[O-] 113%
Cn1nc(-c2ccc(Cl)cc2)c2cc(C(=O)NCc3ccco3)sc21 56.6%
CSCCC(NC(=O)c1cc([N+](=O)[O-])cc([N+](=O)[O-])c1)c1nc2ccccc2[nH]1 (stereo unspecified) 82%

inhibition, inactive:
CCC1C(=O)c2ccccc2N(C)C1=O (stereo unspecified) 17.9%
Cc1cccc(N=Nc2c(C)[nH]n(-c3ccccc3)c2=O)c1 6.48%
CC(C)COc1ccc(C(=O)NNC(=O)CCC(=O)c2cccs2)cc1 2.01%
CC[C@]1(C(=O)OC)[C@H]2C(=O)N(C)C(=O)[C@H]2[C@H]2CN(C)C(=NCc3ccccc3)N21 2.73%
CCOc1cc(/C=C2\SC(N3CCCCC3)=NC2=O)ccc1O 25.6%
COc1ccc(-n2c(SCC(=O)Nc3ccc4c(c3)OCO4)nnc2C(C)N2CCCCC2)cc1 (stereo unspecified) 7.85%
N#Cc1ccc(C(=O)Nc2cccc3cccnc23)c(F)c1 11%
O=C(CCNC(=O)c1ccccc1)NN=Cc1ccc(Br)o1 13.7%
CC(C)c1ccc(C(=O)OC2CCOC2=O)cc1 (stereo unspecified) 27.2%
COc1ccc(CCNC(=O)Cn2c(=O)n(CC3CCCO3)c(=O)c3ccccc32)cc1OC (stereo unspecified) 7.5%
Cc1cccc(NC(=O)c2ccc3c(=O)n(CC4CCCO4)c(=S)[nH]c3c2)c1 (stereo unspecified) 17.1%
COc1ccccc1CNC(=O)C1CCCN(S(=O)(=O)c2cccc3cccnc23)C1 (stereo unspecified) 11.7%
Cc1ccc(S(=O)(=O)N2[C@@H](c3ccc(Br)cc3)C(C(=O)O)=C[C@H]2CC2CCCC2)cc1 31.2%
COc1cccc(/C=C2\C=C(c3ccc(C)cc3)OC2=O)c1OC(C)=O -6.31%
Cc1ccc(S(=O)(=O)N2CCN(C(=O)CN3C(=O)NC(C)(c4ccc(Cl)cc4)C3=O)CC2)c(C)c1 (stereo unspecified) 4.7%
NS(=O)(=O)c1ccc(CNC(=S)NC(=O)c2ccco2)cc1 4.56%
CC(OC(=O)c1ccc(Cl)cc1O)C(=O)NCCC1=CCCCC1 (stereo unspecified) 5.93%
O=C(NCCCN1CCOCC1)c1ccc(N2CCCC2)c([N+](=O)[O-])c1 52.4%
COc1cc(NC(=O)c2[nH]cnc2C(N)=O)cc(C(=O)Nc2cccc(C(F)(F)F)c2)c1 33.6%
COc1ccc(Br)cc1CN(C)CC(=O)Nc1cc([N+](=O)[O-])ccc1OC 12.8%
CC(C)OCCCNC(=O)c1cc(Sc2ccc(F)cc2)nc2ccccc12 23.4%
CCCOc1ccc(/C(O)=C2/C(=O)C(=O)N(CCN(C)C)C2c2ccc(OC)c(OC)c2)cc1 (stereo unspecified) 31.1%
COC(=O)[C@@]1(C)[C@H]2C(=O)N(Cc3ccccc3)C(=O)[C@H]2[C@H]2CN=C(SCC3CC3)N21 4.86%
Cc1ccc(NC(=O)C2CCCN2S(=O)(=O)c2cccc3cccnc23)c(C)c1 (stereo unspecified) 21.6%
Cc1cnc(NC(=O)c2ccccn2)s1 14.3%
O=C(COC(=O)/C=C/c1ccc(Br)o1)Nc1cccc(S(=O)(=O)N2CCOCC2)c1 4.21%
CC(C)(C)n1cnnc1Sc1ccc([N+](=O)[O-])cn1 36.8%
Cc1ccccc1NCC(=O)N/N=C\c1ccc([N+](=O)[O-])s1 20.9%
Cc1n[nH]c(=O)c2c(NC(=O)CSc3cc(Cl)ccc3Cl)oc(C)c12 15.7%
CN1CCN(c2ccc(S(=O)(=O)Nc3ccccc3)cc2[N+](=O)[O-])CC1 27.9%
COc1ccc(C(=O)NCc2ccccc2C)cc1S(=O)(=O)NC1CCCC1 8.7%
O=C(Nc1cccc(S(=O)(=O)NC2=NCCC2)c1)c1ccc(F)cc1F 3.06%
O=C(COC(=O)c1ccco1)Nc1ccc(Cl)cn1 1.22%
CC(OC(=O)c1c(F)cccc1F)C(=O)NCCC1=CCCCC1 (stereo unspecified) 6.17%
O=C(CC1SCCNC1=O)Nc1ccc(Cl)c(Cl)c1 (stereo unspecified) 10.1%
Cc1cccc(NC(=O)CSc2nc3[nH]ncc3c(=O)[nH]2)c1 10.4%
COc1ccc(S(=O)(=O)Nc2cccc3c2O[C@H](CN(C)S(=O)(=O)c2ccc(OC)cc2)[C@@H](C)CN([C@H](C)CO)C3=O)cc1 -2.59%
Cc1ccc(C(=O)N2CCN(C(=O)N3CCOCC3)CC2)cc1 5.22%
O=C(NCc1ccccc1Cl)C1CCCN1S(=O)(=O)c1ccc(F)cc1 (stereo unspecified) 2.31%
CC1CCN(C(=O)COC(=O)c2cc(=O)[nH]c3ccccc23)CC1 3.71%
CN1CCN(CC(=O)Nc2cccc([N+](=O)[O-])c2)CC1 28%
